Bioassay records (PubChem)
HT1080 IDH1KD tx – qHTS for induction of synthetic lethality in tumor cells producing 2HG: qHTS for the HT-1080-IDH1KD cell line; 360,000 tested, 2% active; Potency, µM (doses to about 46.1 µM), hits mostly cytotoxic; HT-1080 IDH1 knockdown viability, ATP luminescence, 48 h; AID 686971, 2013
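In this qHTS, HT-1080 cells depleted of IDH1 are exposed for 48 h at 37 °C to compound titrations. Toxicity is scored from CellTiter-Glo luminescence, with DMSO as full viability and medium alone as none.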
HT1080NT lethal – qHTS for induction of synthetic lethality in tumor cells producing 2HG: qHTS for the HT-1080-NT fibrosarcoma cell line; 360,000 tested, 1.6% active; Potency, µM (series often up to 46.1 µM), usual class: cytotoxic; HT-1080-NT fibrosarcoma viability, CellTiter-Glo ATP luminescence, 48 h;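 note: NT is the 2HG producing partner of a matched IDH1 knockdown line; nearly all actives have a fitted effect of over 55% in size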
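Compounds were tested in concentration-response format on HT-1080-NT cells for 48 hours at 37 degrees C. Cell viability came from CellTiter-Glo luminescence; curves were classified by r2, response magnitude and activity.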
TDP1 cell CPT – qHTS for Inhibitors of human tyrosyl-DNA phosphodiesterase 1 (TDP1): qHTS in cells in presence of CPT. chicken DT40 Tdp1-/-;hTDP1 cells + 20 nM CPT, ATP luminescence, 48 h. Potency, µM (highest dose often 46.2 µM), usual class: inhibitors. 420,000 tested, 12% active. AID 686979, 2013; note: nearly all actives have a fitted effect of over 55% in size
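Chicken DT40 Tdp1-/- cells stably complemented with human TDP1 were seeded at 400 cells/well in medium containing 20 nM camptothecin, exposed to pin-transferred compounds, and grown at 37 °C for at least 48 hr. Viability was read as ATP luminescence.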
DT40 TDP1 no CPT – qHTS for Inhibitors of human tyrosyl-DNA phosphodiesterase 1 (TDP1): qHTS in cells in absence of CPT | DT40 Tdp1-/- hTDP1 cells, no CPT, ATP luminescence, 48 h | Potency, µM (highest dose often 46.2 µM), most hits filed as inhibitors | 420,000 tested, 15% active | AID 686978, 2013; note: nearly all actives have a fitted effect of over 55% in size
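Cells were dispensed at 400 per well, compounds added by pin tool, plates incubated ≥48 hr at 37 °C, then CellTiter-Glo added for 30 min at room temperature before luminescence reading. Line: DT40 Tdp1-/- complemented with hTDP1; camptothecin omitted.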
KB-V1 MDR tox – qHTS assay for MDR1-selective chemotherapeutics: Primary screen using the drug-selected MDR subline cells KB-V1 | KB-V1 MDR cells viability, CellTiter-Glo, 72 h | Potency, µM (series often up to 46.1 µM), most hits filed as cytotoxic | 400,000 tested, 3.4% active; note: nearly all actives have a fitted effect of over 60% in size
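qHTS viability screen in drug-selected KB-V1 MDR cells: 72 h compound treatment at 37 degrees C, ATP luminescence end point.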
KB-3-1 tox – qHTS assay for MDR1-selective chemotherapeutics: Primary screen using the parental adenocarcinoma cell KB-3-1; 400,000 tested, 1.4% active; Potency, µM (doses to about 46.1 µM), hits mostly cytotoxic; AID 1347075, 2019; KB-3-1 viability, CellTiter-Glo ATP luminescence, 72 h; note: nearly all actives have a fitted effect of over 60% in size
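Cytotoxicity in the drug-sensitive parental line KB-3-1 was scored as loss of CellTiter-Glo luminescence following 72 h incubation with compound. Values come from curve fitting of normalized concentration-response data.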
Of the large screens only hits and unclear results are named; the others gave an inactive call. Shown are actives, neighbours in structure and some others; about 19% of the full set was active somewhere. Calls come from the whole dose curve; as a rule, active = well fitted curve in the direction sought with a large enough effect; inconclusive = small, poorly fitted or top-dose-only effect, or another doubt; inactive = no such curve, though single readings can be large; an effect the other way counts as inactive or inconclusive.

CCc1ccc(CNC(=O)c2cc3cc(S(=O)(=O)N4CCCCC4)ccc3n2C)cc1	TDP1 cell CPT inconclusive, DT40 TDP1 no CPT 13µM (no result: HT1080 IDH1KD tx, HT1080NT lethal, KB-V1 MDR tox, KB-3-1 tox)
C(=C\c1ccccc1)/CN1CCN(C(CCc2ccccc2)c2nnnn2-c2ccc3c(c2)OCCO3)CC1 (configuration not stated)	HT1080 IDH1KD tx inconclusive, HT1080NT lethal inconclusive, TDP1 cell CPT 10µM, DT40 TDP1 no CPT 21µM
CCc1ccccc1N(C)C(=O)c1cc2c(Cl)nc3ccc(C)cc3c2s1	TDP1 cell CPT inconclusive, DT40 TDP1 no CPT 18.4µM (no result: HT1080 IDH1KD tx, HT1080NT lethal)
O=C(Nc1ccccc1C(=O)N1CCN(c2cccc(Cl)c2)CC1)C1=CSCCO1	DT40 TDP1 no CPT 20.6µM
Cc1ccc(S(=O)(=O)N(C)c2ccc(OCC(=O)Nc3cc(C(=O)O)ccc3Cl)cc2)cc1	KB-V1 MDR tox inconclusive
N#Cc1ccc2ccn(CC(=O)NCc3ccccc3)c2c1	TDP1 cell CPT inconclusive, DT40 TDP1 no CPT 18µM
CC(NC(=O)c1cc(-c2ccc3c(c2)OCO3)nc2ccccc12)C(C)(C)C (configuration not stated)	TDP1 cell CPT inconclusive, DT40 TDP1 no CPT inconclusive, KB-V1 MDR tox 16.4µM
O=C(CCCn1c(=O)c2sccc2n(Cc2ccc(F)cc2Cl)c1=O)NCc1ccc2c(c1)OCO2	none (no result: HT1080 IDH1KD tx, HT1080NT lethal, KB-V1 MDR tox, KB-3-1 tox)
CCN(C(=O)CN1C(=O)c2ccccc2Sc2ccc(C(=O)OC)cc21)c1cccc(C)c1	TDP1 cell CPT inconclusive, DT40 TDP1 no CPT 23µM (no result: HT1080 IDH1KD tx, HT1080NT lethal, KB-V1 MDR tox, KB-3-1 tox)
CCOC(=O)/C=C/S(=O)(=O)c1ccc(NC(C)=O)cc1	HT1080 IDH1KD tx inconclusive, HT1080NT lethal inconclusive, TDP1 cell CPT 1.3µM, DT40 TDP1 no CPT 2.1µM, KB-3-1 tox 15µM
CCCCNC(=O)C[C@@H]1C[C@@]2(C(=O)OCC)CCCC=C2N(Cc2ccc(Cl)cc2Cl)C1=O	HT1080NT lethal inconclusive, TDP1 cell CPT 21µM, KB-V1 MDR tox 9.2µM, KB-3-1 tox inconclusive
O=C(Cn1cnc2c(nnn2Cc2ccc(F)cc2)c1=O)Nc1ccccc1	none
O=S(=O)(/C(=C/c1ccc(C(F)(F)F)cc1)c1nc2ccccc2[nH]1)c1ccccc1	HT1080 IDH1KD tx 4.61µM, HT1080NT lethal 2.59µM, TDP1 cell CPT 2.59µM, DT40 TDP1 no CPT 2.91µM, KB-3-1 tox 5.17µM
COC(=O)Cc1ccc(NC(=S)N2CCN(c3ccc(OC)cc3)CC2)cc1	DT40 TDP1 no CPT inconclusive
Cc1cc(OCc2cc(C(=O)N3CCN(CC4CC4)CC3)no2)cc(C)c1Cl	HT1080 IDH1KD tx inconclusive, TDP1 cell CPT inconclusive, DT40 TDP1 no CPT inconclusive, KB-3-1 tox inconclusive
Cc1ccc(C)c(-c2csc(NC(=O)c3cnccn3)n2)c1	TDP1 cell CPT inconclusive, DT40 TDP1 no CPT inconclusive, KB-V1 MDR tox inconclusive
O=C(NC1CCCC1)c1c(O)nc2sccn2c1=O	TDP1 cell CPT inconclusive
CCOC(=O)c1c(CSc2ccsc2)n(C)c2cc(Br)c(O)c(CN(C)C)c12	TDP1 cell CPT 18µM, DT40 TDP1 no CPT 23µM
Cc1ccc(OCc2cc(C(=O)N3CCN(C4CCCCC4)CC3)no2)cc1C	TDP1 cell CPT 16µM, DT40 TDP1 no CPT inconclusive
CCCCn1c(SCC(=O)NCc2ccco2)nc2ccccc2c1=O	TDP1 cell CPT inconclusive
CC1CCc2c(sc3ncnc(SC(C)C(=O)NCC4CCCO4)c23)C1 (configuration not stated)	HT1080 IDH1KD tx inconclusive, HT1080NT lethal inconclusive, TDP1 cell CPT 25.9µM, DT40 TDP1 no CPT 20.6µM, KB-V1 MDR tox inconclusive, KB-3-1 tox inconclusive
CCN(CC)CCNC(=O)C1CCCN(c2ncnc3onc(C)c23)C1 (configuration not stated)	none (no result: HT1080 IDH1KD tx, HT1080NT lethal)
CC(C)(C)OC(=O)N1CCC(c2c(C(=O)NCCN3CCOCC3)cnn2-c2cccc(Cl)c2)CC1	TDP1 cell CPT inconclusive, DT40 TDP1 no CPT inconclusive (no result: HT1080 IDH1KD tx, HT1080NT lethal)
O=C(O)/C=C/C(=O)Nc1ccc(Oc2ccccc2)cc1	none
COc1ccc(NC(=O)C2CCCCN2S(=O)(=O)c2ccc(F)cc2)cc1 (configuration not stated)	HT1080 IDH1KD tx inconclusive, TDP1 cell CPT inconclusive
COc1ccc(C)cc1Nc1nc(C)nc2sc(C)cc12	HT1080NT lethal inconclusive, TDP1 cell CPT inconclusive, DT40 TDP1 no CPT 21µM, KB-V1 MDR tox inconclusive, KB-3-1 tox inconclusive
NC(c1csc(NC(=O)Nc2ccc(OC(F)(F)F)cc2)n1)C1CCCCC1 (configuration not stated)	HT1080 IDH1KD tx inconclusive, HT1080NT lethal 16µM, TDP1 cell CPT 10µM, DT40 TDP1 no CPT 9.2µM, KB-V1 MDR tox inconclusive, KB-3-1 tox inconclusive
COc1cc(-c2ccc3oc(-c4ccsc4)c(C#CC4(O)CCCCC4)c3c2)cc(OC)c1OC	TDP1 cell CPT inconclusive, DT40 TDP1 no CPT inconclusive
CCCn1c(SCc2nc(-c3ccc(OC)cc3OC)no2)nnc1-c1ccc(Cl)cc1	TDP1 cell CPT 21µM, DT40 TDP1 no CPT 26µM (no result: HT1080 IDH1KD tx, HT1080NT lethal)
COc1cc(NC(=O)c2c(C)oc3c2C2=NCCN2C=N3)cc(OC)c1OC	DT40 TDP1 no CPT inconclusive, KB-V1 MDR tox inconclusive (no result: HT1080 IDH1KD tx, HT1080NT lethal)
CCOC(=O)/C=C/C(=O)Nc1ccc(S(=O)(=O)Nc2c(C)cc(C)cc2C)cc1	HT1080NT lethal inconclusive, TDP1 cell CPT 7.3µM, DT40 TDP1 no CPT 16µM, KB-3-1 tox inconclusive
CCOc1ccc(NS(=O)(=O)c2ccc(C(=O)N(C)Cc3cccc(OC)c3OC)cc2)cc1	TDP1 cell CPT 14.6µM, DT40 TDP1 no CPT 14.6µM, KB-V1 MDR tox inconclusive
CC(C)(C)c1ccc(S(=O)(=O)N2CCc3nc4ccccc4c(C(=O)O)c3C2)cc1	none
NC1(C#Cc2ccc3c(=O)c4ccccc4sc3c2)CCCCC1	TDP1 cell CPT 26µM, DT40 TDP1 no CPT inconclusive
COc1ccccc1NC(=O)CC1Sc2ccc(C(F)(F)F)cc2NC1=O (configuration not stated)	none (no result: HT1080 IDH1KD tx, HT1080NT lethal)
COc1ccc(NC(=O)/C(C#N)=C\c2ccc(N3CCOCC3)o2)cc1	TDP1 cell CPT inconclusive, DT40 TDP1 no CPT 20.6µM
Clc1ccc(C[n+]2cc(-c3ccccc3)n3c2CCC3)cc1Cl	HT1080 IDH1KD tx inconclusive, HT1080NT lethal inconclusive, TDP1 cell CPT 6.5µM, DT40 TDP1 no CPT 3.7µM, KB-3-1 tox inconclusive
CC1C(=O)N(Cc2cn(CCC3OCCCO3)nn2)CCS(=O)(=O)N1Cc1ccc(-c2ccccc2)cc1 (configuration not stated)	TDP1 cell CPT inconclusive, DT40 TDP1 no CPT 16µM
CCOC(=O)c1cnc(-c2ccccc2)nc1N1CC(C)OC(C)C1 (configuration not stated)	TDP1 cell CPT inconclusive, DT40 TDP1 no CPT inconclusive, KB-V1 MDR tox inconclusive
CCOc1ccc(CNC(=O)CCS(=O)(=O)c2cc3c4c(c2)CCN4C(=O)CC3)cc1	none (no result: HT1080 IDH1KD tx, HT1080NT lethal)
CCCc1nn2c(=O)cc(COc3ccc(/C=C(\C#N)C(=O)Nc4ccccc4)cc3)nc2s1	KB-V1 MDR tox inconclusive (no result: HT1080 IDH1KD tx, HT1080NT lethal)
O=C(C1=C[C@H](c2ccc(C(F)(F)F)cc2)C[C@H](OCc2ccc(CO)cc2)O1)N1CCN(Cc2ccc3c(c2)OCO3)CC1	TDP1 cell CPT inconclusive, DT40 TDP1 no CPT inconclusive, KB-V1 MDR tox inconclusive
